Screen size: about 52,000 compounds; about 4,300 (8.3%) were called active. What follows is part of a selection rich in actives, with near analogues and random picks from the rest. Unmarked numbers belong to inactive results. No stated cut-off is given here; in the data, active means survival mostly below about 52% (no sharp cut-off); inactive means mostly above about 56%.
Test system: DeltatarO mutant
Experiment: growth inhibition of S. aureus wild type versus tarO mutant, primary screen, teichoic acid synthesis inhibitors, RN4220, OD600 (AID 463173)
Settings: OD600, 18 h, stronger effect = lower value, screened at 18.75 µg/mL (by protocol)

SMILES	survival
COc1ccc(C)cc1NC(=O)C1CCN(S(=O)(=O)Cc2ccccc2)CC1	67%
Cc1ccc(NC2=C(c3ccc(C(F)(F)F)cc3)C(=O)c3ccccc32)cc1C	69%
Cc1ccc(S(=O)(=O)C(CNC(=O)C(=O)NCCc2ccccc2)c2cccs2)cc1 (stereo not given)	107%
Cc1ccc(N(C)C(=O)Cn2ncc3c([nH]c4ccccc43)c2=O)cc1C	37% (active)
Cc1ccc(CNC(=O)CCN2C(=O)C(C)Oc3ccc(C)cc32)cc1 (stereo not given)	128%
CCCCCCSc1nnc2c(n1)OC(C)Nc1ccc(Br)cc1-2 (stereo not given)	75%
COc1cc(C2CC(=O)N(Cc3cccc(F)c3)c3ccccc3S2)cc(OC)c1OC (stereo not given)	103%
Cc1ccc(NC(=O)Cn2c(=O)n(-c3ccc(C)cc3)c(=O)c3c2cnn3C)cc1	63%
COc1ccc(OCCn2c(NC(=O)c3ccc(OC)cc3)nc3ccccc32)cc1	-2% (active)
Cc1ccc(-c2cn3c(n2)sc2cc(C(=O)NCCC4=CCCCC4)ccc23)cc1	56%
O=C(Nc1ccc(C(=O)OCc2cc(=O)n3nc(C4CC4)sc3n2)cc1)c1cccc(F)c1	67%
Cn1c(=O)sc2cc(NS(=O)(=O)c3ccc(C(C)(C)C)cc3)ccc21	92%
CCN(CC)c1nn2c(=O)c(C(=O)NCc3ccc(OC)cc3OC)cnc2s1	75%
Cc1ccc(-c2nnn3c2nc(NCCc2ccccc2)c2ccccc23)cc1	112%
Cc1ccc(CNC(=O)CCc2nc3cccnc3n2Cc2ccccc2)cc1	74%
CN1CCN(C(c2ccccc2)c2sc3nc(-c4ccco4)nn3c2O)CC1 (stereo not given)	75%
CCCCN(C)CCCNC(=O)C1CCN(S(=O)(=O)CC)CC1	108%
Cc1ccc(S(=O)(=O)N2CC=C(c3c(C)n(CC(=O)N4CCCC4)c4ccccc34)CC2)cc1C	72%
COc1ccc(CNC(=O)c2ccc(N3CCCC3)c(NC(=O)NCc3ccc(F)cc3)c2)cc1	93%
CCSc1nsc(NC(=O)Nc2cccc(F)c2)n1	1% (active)
CCOC(=O)c1c(C)n(CCNC(C)=O)c2cc(Br)c(OC)cc12	106%
Cc1ccc(NC(=O)c2cc(-c3cccs3)nc3ccccc23)c(C)c1	57% (active)
CCn1c(CNC(=O)C23CC4CC(CC(C4)C2)C3)nnc1SCC(=O)Nc1ccc(C)cc1	60%
CCN(Cc1ccccc1)C(=O)C1CCN(S(=O)(=O)c2ccc3c(c2)CCCN3C(C)=O)CC1	80%
Cc1ccc2c(c1)c(=O)c1ccccc1n2CCCC(=O)Nc1ccc(C)c(F)c1	105%
COc1ccc(-c2nc3scc(CCNS(=O)(=O)c4c(C)cc(C)cc4C)n3n2)cc1OC	85%
Cc1cc(C)nc(NC(N)=NC2CCCCC2)n1	87%
Cc1ccc(CN2C(=O)SC(Nc3ccc(Cl)cc3)C2=O)cc1 (stereo not given)	30% (active)

SMILES	survival
Cc1ccc(NC(=O)/C=C/c2ccc(C)o2)c(C)c1	46%
COC(=O)CC1Oc2ccc(Cl)cc2-n2cc(-c3ccccc3)nc21 (stereo not given)	63%
COc1ccccc1C(=O)Nc1nc2n(n1)C(c1ccc(F)cc1)C=C(c1ccc(Cl)cc1)N2 (stereo not given)	49%
O=C(NCc1cccn1Cc1ccccc1)Nc1cccc(C(F)(F)F)c1	54%
Cc1ccc(-n2ncc3c(Nc4ccc(Oc5ccccc5)cc4)ncnc32)cc1	68%
Cc1ccc2cccc(NC(=O)c3cccc4c(Br)cccc34)c2n1	134%
CCc1ccc(C2=NN(CCC(=O)NCCc3ccc(Cl)cc3)C(=O)CC2)cc1	128%
CCS(=O)(=O)N1CC(=O)N(c2ccc(C)c(C)c2)C(C)(C(=O)NC2CCCCC2)C1 (stereo not given)	87%
CCCCOc1nnc(-c2ccc(OCC)cc2)c2ccccc12	-12% (active)
CCCn1c2ccccc2c2cnn(CC(=O)NCCCOC(C)C)c(=O)c21	-5% (active)
Cc1cccc(S(=O)(=O)c2cn(Cc3ccc(F)cc3)c3cc(N4CCCCC4)c(F)cc3c2=O)c1	-2% (active)
O=S(=O)(c1ccccc1)c1nc(-c2ccccc2F)oc1N1CCOCC1	71%
COC(=O)c1scc(-c2ccc(C)cc2)c1S(=O)(=O)N1CCN(c2ccccc2F)CC1	118%
COc1ccc(-c2cn3c(n2)sc2cc(C(=O)NCCCN4CCCCCC4)ccc23)cc1	64%
Fc1ccccc1N1CCN(c2ncnc3onc(-c4cccc(Cl)c4)c23)CC1	53%
Cc1nn2c(=O)cc(COC(=O)c3ccccc3NC(=O)c3ccccc3C)nc2s1	104%
Cc1noc(-c2ccc(-c3noc(-c4cccc(F)c4)n3)cc2)n1	76%
Cc1ccc(-n2c(=O)[nH]c3sc4c(c3c2=O)CCCC4)cc1	133%
CCc1ccc(NC(=O)CSc2nnc(-c3nonc3NC(C)=O)n2-c2ccccc2)cc1	43% (active)
FC(F)(F)c1cccc(Nc2c3c(nc4ccc(Cl)cc24)CCC3)c1	9% (active)
Cc1cc(-c2ccc(C)c(S(=O)(=O)NCCc3ccc(S(N)(=O)=O)cc3)c2)on1	92%
CCOc1ccccc1NC(=O)Cn1nc2c3cc(F)ccc3n(Cc3cccc(C)c3)cc-2c1=O	72%
Cc1ccc(NC(=O)Cn2c(CCC(=O)O)ccc2-c2ccc(Cl)cc2)cc1	53%
Cc1nc(N2CCOCC2)c2c(C(=O)N3CCN(c4ccccc4)CC3)c(C)oc2n1	37% (active)
CCc1ccccc1NC(=O)CSc1nncn2c1cc1oc(C)cc12	62%
Cc1ccc(CNC(=O)c2cccc(Nc3nc4ccccc4n4nnnc34)c2)cc1	45%
Cc1ccccc1C(=O)Nc1sc2c(c1C(=O)N1CCC(C)CC1)CCCC2	58%

From PubChem BioAssay AID463173 (ICCB-Longwood Screening Facility, Harvard Medical School, 2010)
